# POLH inh – blocks human DNA polymerase eta activity; 390,000 compounds, 1.2% hits; recombinant Pol eta, fluorescent DNA replication assay; Potency, µM (doses to about 114 µM), inactives show at the highest dose activity change, negative = inhibition, hits mostly inhibitors; note: % is set by controls: 0 for no effect and ±100 for the full control effect
# Target sequence (Q9Y253 whole entry, looked up): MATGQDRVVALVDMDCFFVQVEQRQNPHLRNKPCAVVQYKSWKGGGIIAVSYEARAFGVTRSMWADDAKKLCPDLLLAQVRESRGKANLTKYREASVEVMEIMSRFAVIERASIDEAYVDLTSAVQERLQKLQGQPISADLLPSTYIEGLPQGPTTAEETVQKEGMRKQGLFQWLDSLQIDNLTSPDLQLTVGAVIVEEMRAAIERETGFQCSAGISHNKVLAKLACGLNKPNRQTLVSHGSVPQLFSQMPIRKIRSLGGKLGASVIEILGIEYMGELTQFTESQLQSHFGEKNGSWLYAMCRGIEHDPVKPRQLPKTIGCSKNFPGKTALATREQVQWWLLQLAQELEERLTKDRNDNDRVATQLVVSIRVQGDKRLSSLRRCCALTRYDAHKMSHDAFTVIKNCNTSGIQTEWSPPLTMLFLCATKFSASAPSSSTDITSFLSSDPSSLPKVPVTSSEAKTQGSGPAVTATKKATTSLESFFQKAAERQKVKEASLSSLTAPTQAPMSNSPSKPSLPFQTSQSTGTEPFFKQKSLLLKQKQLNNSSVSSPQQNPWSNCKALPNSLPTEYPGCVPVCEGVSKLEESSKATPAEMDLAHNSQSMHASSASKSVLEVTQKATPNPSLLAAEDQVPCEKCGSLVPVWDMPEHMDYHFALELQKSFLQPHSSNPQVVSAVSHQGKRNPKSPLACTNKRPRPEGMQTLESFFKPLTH
#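 Pol eta at 10 nM preincubated with compounds 15 min at room temperature; reaction started with fluorescent substrate (50 nM final) and read kinetically at 0 and 10 min.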
# Pol beta inh – DNA polymerase beta (human) inhibition | P06746 | Pol beta primer extension/strand displacement, fluorescence kinetic | Potency, µM (series often up to 114 µM), inactives show top-dose activity change, negative = inhibition, hits mostly inhibitors | 340,000 compounds, 1.3% hits; note: % is set by controls: 0 for no effect and ±100 for the full control effect
#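 Values derive from four-parameter Hill fits of normalized kinetic data: reads at 0 and 10 min following addition of 50 nM substrate to 10 nM Pol beta preincubated 15 min with compound.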
# Pol iota inh – blocks human DNA polymerase iota activity | Q9UNA4 | 390,000 compounds, 1% hits | AID 588590 | Potency, µM (series often up to 115 µM), inactives show at the top dose activity, negative = inhibition, usual class: inhibitors | Pol iota fluorescent replication assay, 10 min
#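 Pol iota at 10 nM preincubated 15 min with compounds at room temperature; reaction started with fluorescent substrate, 50 nM final. Fluorescence read kinetically at 0 and 10 min; buffer-only wells as negative control.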
# WRN helicase inh – blocks human WRN helicase. Q14191. WRN helicase unwinding, fluorescent forked duplex, kinetic. Potency, µM (top dose mostly 114 µM), for the others: at the top dose activity change, negative = inhibition, actives largely listed as inhibitors. 360,000 compounds, 0.46% hits. AID 651768; note: % is set by controls: 0 for no effect and ±100 for the full control effect; nearly all actives have a fitted effect of over 55% in size
#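 Screening of the MLSMR collection measured strand separation of a quenched forked DNA duplex (100 nM) by 20 nM WRN with 2 mM ATP, all final. Compounds were preincubated with enzyme 15 min at room temperature.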
# Pol kappa inh – blocks human DNA polymerase kappa activity; Q9UBT6; purified Pol kappa, fluorescent DNA synthesis assay, 10 min; Potency, µM (doses to about 107 µM), for inactives: at the highest dose activity, negative = inhibition, hits mostly inhibitors; 400,000 compounds, 0.53% hits; AID 588579; note: % is set by controls: 0 for no effect and ±100 for the full control effect
#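 Readout: fluorescence, taken kinetically at 0 and 10 min. Conditions: 10 nM Pol kappa, 15 min RT compound preincubation, 50 nM substrate final. Controls: enzyme-free buffer wells.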
# Numbers without * were called inactive; ? = inconclusive; nt = not tested or not shown; [ ] = another dose, or the depositor's remark. Rows were chosen to be rich in hits. Some 2.3% of all compounds tested hit in one or more screens of this group. Calls come from the whole dose curve; as a rule, active = well fitted curve in the direction sought with a large enough effect; inconclusive = small, poorly fitted or top-dose-only effect, or another doubt; inactive = no such curve, though single readings can be large; an effect the other way counts as inactive or inconclusive. Potency is the fitted concentration of half-maximal effect.
SMILES,POLH inh,Pol beta inh,Pol iota inh,WRN helicase inh,Pol kappa inh
CCOC(=O)C1=C(CC)OC(N)=C(C#N)C1c1cccs1 (stereo unspecified),-4%,-17%,2%,-6%,-15%[60.1 µM]
CC(C)OC(=O)/C(C#N)=C/c1ccc(-c2ccc(Cl)c(Cl)c2)o1,0%,11%,-26%,nt,-3%
CS(=O)(=O)c1ccc2nc(NC(=O)c3ccccc3)sc2c1,-15%,-1%,112%,-20%,-2%
C=C(CN(C)C)C(=O)c1cc(C)ccc1C,?,nt,?,22µM*,-19%
CN(N=O)c1ccc(/C=C/c2ccccc2)cc1,nt,nt,-5%,nt,-15%
COc1ccc(-n2c(O)c(/C=N/NS(=O)(=O)c3cccc([N+](=O)[O-])c3)c3ccccc3c2=O)cc1OC,-11%,-20%,?,14µM*,-9%
Cc1ccc(NC(=O)CSc2n[nH]c(-c3ccc(F)cc3)n2)cc1F,-14%,5%,-5%,nt,-10%[60.1 µM]
COc1ccccc1CNC(=O)c1cc2ccc3ccc(C)[nH]c3c2n1,-22%,-21%,1%,nt,-11%
CCOC(=O)c1c(S(=O)(=O)NCC(=O)N(C)c2ccc(C)cc2)c(C)n(C)c1C,45µM*,7%,-5%,nt,-14%[60.1 µM]
CC1C(=O)N(Cc2cn(Cc3ccco3)nn2)CCS(=O)(=O)N1Cc1ccc(-c2cccnc2)cc1 (stereo unspecified),nt,nt,nt,50µM*,nt
CC(=O)c1c(C)[nH]c2ccc(OCC(O)CNCCc3ccccc3)cc12 (stereo unspecified),nt,nt,11%,nt,-14%
COc1cc(NC(=O)CCCc2nnc3n(CC(C)C)c(=O)c4sccc4n23)cc(OC)c1,1%,3%,44%,nt,0%
O=c1c2ccccc2oc2cc(OCc3cccc(F)c3)cc(O)c12,-1%,22µM*,?,-22%,?
CC1CCN(S(=O)(=O)c2ccc3c(c2)CCC(=O)N3CC(=O)Nc2cccc(C#N)c2)CC1,79µM*,50µM*,?,nt,-8%[60.1 µM]
CC(C)N(C)C1=CC(=O)C(N(C)C(C)C)=CC1=O,8%,nt,45µM*,-34%,?
O=C(N/N=C/c1cc(Cl)ccc1O)c1ccc(Br)cc1,?,10µM*,?,0%[57.1 µM],?
O=C(COc1ccc2c(-c3ccccc3)cc(=O)oc2c1)N[C@H](Cc1c[nH]c2ccccc12)C(=O)O,?,3%,-11%,-8%,-17%
N#Cc1c(SCC(=O)Nc2ccccc2C(F)(F)F)sc2c(O)cc(=O)[nH]c12,?,-16%,32µM*,-3%[11.6 µM],?
O=C(N/N=C/c1ccoc1)c1ccccc1O,45µM*,22µM*,?,-9%[11.6 µM],?
O[C@H]1[C@H]2c3cc4c(cc3CN3CCC(=C[C@@H]1O)[C@H]23)OCO4,nt,nt,nt,nt,-5%[19.4 µM]
Cc1cc(/C=C2\C=Cc3ccccc32)cc(C)c1[N+](=O)[O-],nt,nt,-26%,nt,-14%
COc1cc(C2C(C#N)=C(N)Oc3n[nH]c(C)c32)cc2c1OCO2 (stereo unspecified),16µM*,?,?,-15%[57.1 µM],?
CCn1c(SCC(=O)N2c3ccccc3Sc3ccccc32)nnc1-c1ccco1,-14%,45µM*,15%,-17%,-4%[60.1 µM]
O=S(=O)(c1ccccc1C(F)(F)F)N1CCN(c2nc(-c3cccs3)nc3ccccc23)CC1,nt,nt,?,nt,10%
Nc1ccc(/C=C/c2nccc3ccccc23)cc1,nt,nt,?,nt,-15%
SMILES,POLH inh,Pol beta inh,Pol iota inh,WRN helicase inh,Pol kappa inh
CCc1ccc(CNC(=O)c2ccc(-n3c(C)cc4c3CCC(C)C4)cc2)cc1 (stereo unspecified),-22%,2%,1%,nt,-3%
Cc1ccc(NC(=O)Cn2nnc(C(=O)NCCc3ccccc3)c2N)cc1Cl,-20%,?,?,-15%,-15%
O=[N+]([O-])c1ccc(CSc2ncnc3c2ncn3C2OC(CO)C(O)C2O)cc1 (stereo unspecified),nt,nt,nt,nt,6%[19.4 µM]
N=C(N)S/C=C\C(=O)O,nt,nt,nt,nt,6%[19.4 µM]
Cc1ccc2oc(-c3ccc(C)c(NC(=O)COc4ccc(Cl)cc4)c3)nc2c1,nt,nt,9%,nt,10%
CCOc1nc(C#N)nc(N(c2ccccc2)c2ccccc2)n1,nt,nt,-6%,nt,-13%
CCOC(=O)c1c(NC(=O)/C=C/C(=O)O)sc(C)c1-c1ccc(C(C)(C)C)cc1,22µM*,?,?,-34%,-12%
CC1(C)CCc2cc(O)ccc2O1,nt,nt,1%,nt,2%
CCNc1ccc(Br)cc(C(=O)/C=C/c2ccc(Cl)cc2)c1=O,40µM*,28µM*,?,-15%[11.6 µM],?
CN(C)C1C(=O)C(C(N)=O)C(=O)C2(O)C(=O)C3C(=O)c4c(O)ccc(Cl)c4C(O)C3CC12 (stereo unspecified),nt,nt,nt,nt,35µM*
NC(=O)CC(NC(=O)Cc1ccc(Br)cc1)c1ccc(NC2CCN(Cc3ccccc3)CC2)c([N+](=O)[O-])c1 (stereo unspecified),-11%,45µM*,1%,-1%,12%
CCn1c(Cl)c(C=O)s/c1=N\S(=O)(=O)c1ccccc1,-13%,?,?,40µM*,-14%
O=C(COC(=O)c1cc(Cl)cc(Cl)c1)NCc1ccco1,56µM*,nt,?,-3%[11.6 µM],?
COC(=O)N/N=C(C)/C=C/c1ccccc1,-4%,nt,89µM*,-24%,?
O=C(Nc1ccc(OCc2cc(=O)n3c4c(sc3n2)CCCC4)cc1)c1ccccc1,1%,18%,32%,nt,10%
O=C(O)c1ccc(N2C(=O)CSC2=S)cc1,0%,nt,?,3%[11.6 µM],79µM*
Cc1cccc(NC(=O)CNC(=O)c2ccc3nc[nH]c3c2)c1C,13µM*,nt,?,-32%,?
COc1ccc(CN2CCN(C(=O)CCC(=O)c3ccc(C)s3)CC2)cc1OC,25µM*,nt,89µM*,-22%,-33%
NC(=O)CC(NC(=O)Cc1cccc2ccccc12)c1ccc(NC2CCCCCC2)c([N+](=O)[O-])c1 (stereo unspecified),0%,22%,?,-3%,-8%
CCOC(=O)CCS(=O)(=O)c1nc(-c2ccccc2)cc(C(F)(F)F)n1,-24%,-16%,6%,?,-7%
O=C(C[n+]1ccccc1Br)c1ccc2c(c1)CCCC2,nt,nt,71µM*,nt,?
COc1ccccc1CNC(=O)c1cc(S(=O)(=O)N2CCN(c3ccccc3)CC2)ccc1Cl,-28%,nt,89µM*,?,?
CN(C)c1ccc(/C=C2\NC(=O)NC2=O)cc1,nt,nt,21%,nt,-23%

# Compound activity deposited in PubChem BioAssay by National Center for Advancing Translational Sciences (NCATS).
